Measurements as given in PubChem BioAssay (EPA / NIEHS).
Activity calls are given as the source filed them. Rule for the calls: active = hit-call score of the fitted dose curve at least 0.9, where 1 is the maximum; inactive = score below 0.9.

How the values were obtained:
[1] = APR_HepG2_CellCycleArrest_24hr: Apredica 24-hour HepG2 Assay for Cell Cycle Arrest (AID 2282905); conditions: imaging, actives raise or lower the signal;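 note: cell cycle arrest scored as ratio of 2N to 4N nuclear DNA content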
Method in brief: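 Compounds at 0.39–200 uM (0.5% DMSO) for 24 h, then fixed and Hoechst 33342 stained. Cell-cycle analysis of nuclear DNA content by high-content imaging, fitted bidirectionally versus DMSO.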

[2] = APR_HepG2_NuclearSize_24hr: Apredica 24-hour HepG2 Assay for Nuclear Size (AID 2282907); conditions: high-content imaging, actives raise or lower the signal
Method in brief: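 HepG2 cells exposed 24 h to compounds at 0.39–200 uM (0.5% DMSO), fixed, Hoechst 33342 stained and imaged at 20x; nuclear diameter measured by automated image analysis, fitted bidirectionally against DMSO controls.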

[3] = APR_HepG2_CellLoss_24hr: Apredica 24-hour HepG2 Assay for Cell Loss (AID 2282908); conditions: high-content imaging;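 for AC50: fit in both directions so a hit may be cell loss or gain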
Method in brief: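 HepG2 cells exposed 24 hr to 0.39–200 uM compound in duplicate at 0.5% v/v final DMSO. Cells fixed in 3.7% formaldehyde and Hoechst 33342-stained. Cell number came from nuclear imaging at 20x. Bidirectional fit versus DMSO.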

[4] = APR_HepG2_MicrotubuleCSK_24hr: Apredica 24-hour HepG2 Assay for Microtubule CSK Stabilty (AID 2282909); conditions: HepG2 microtubule cytoskeleton imaging, actives raise or lower the signal
Method in brief: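 HepG2 cells were treated 24 hr with compound at 0.39–200 uM in duplicate (0.5% DMSO final), then fixed and permeabilized. Alpha-tubulin immunofluorescence was imaged by high-content microscopy, with bidirectional fitting against DMSO and taxol as positive control.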

[5] = APR_HepG2_MitoticArrest_24hr: Apredica 24-hour HepG2 Assay for Mitotic Arrest (AID 2282910); conditions: high-content imaging, actives raise or lower the signal
Method in brief: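 HepG2 cells, 24 h exposure at 0.39-200 uM (10 concentrations, duplicate, 0.5% DMSO). Fixed, stained for phospho-histone H3 with Hoechst; imaged by high-content microscopy, bidirectional fit versus DMSO.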

[6] = APR_HepG2_MitoMembPot_24hr: Apredica 24-hour HepG2 Assay for Mitochondrial Membrane Potential (AID 2282911); conditions: imaging, actives raise or lower the signal
Method in brief: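 Human hepatoma HepG2 cultures received ten compound concentrations up to 200 uM for 24 hr. Membrane-potential dye signal, captured by automated fluorescence microscopy, was scored for gain or loss against DMSO controls.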

[7] = APR_HepG2_MitoMass_24hr: Apredica 24-hour HepG2 Assay for Mitochondrial Mass (AID 2282912); conditions: high-content imaging, actives raise or lower the signal
Method in brief: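 HepG2 cells exposed 24 hr to 0.39–200 uM compound, 0.5% v/v DMSO, in duplicate. Stained before fixation with 250 nM MitoTracker Red CMXRos for 30 min, then imaged at 20x with Hoechst nuclei. Fitted in both directions against DMSO.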

[8] = APR_HepG2_CellCycleArrest_72hr: Apredica 72-hour HepG2 Assay for Cell Cycle Arrest (AID 2282914); conditions: high-content imaging, actives raise or lower the signal
Method in brief: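 Cell cycle arrest in HepG2 was scored from nuclear DNA content after 72 hr compound treatment (0.39–200 uM). Activity, either gain or loss, was fitted against the DMSO baseline.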

[9] = APR_HepG2_CellLoss_72hr: Apredica 72-hour HepG2 Assay for Cell Loss (AID 2282915); conditions: high-content imaging
Method in brief: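 HepG2 cells exposed 72 h to compound at 0.39–200 uM (10 concentrations, duplicate) in 0.5% DMSO. Fixed with 3.7% formaldehyde and Hoechst 33342-stained. Imaged at 20x; nuclear count gives cell number, fitted bidirectionally versus DMSO.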

[10] = APR_HepG2_P-H2AX_72hr: Apredica 72-hour HepG2 Assay for H2AX Phosphorylation (AID 2282916); conditions: imaging, actives raise or lower the signal;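 note: phospho-histone H2A.x immunostain intensity per cell marking DNA damage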
Method in brief: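 HepG2 cells treated 72 h at 0.39–200 uM, 0.5% DMSO final, duplicates. Formaldehyde-fixed, Triton-permeabilised, immunostained for phospho-H2A.x with Hoechst; fluorescence imaged at 20x, bidirectional fit versus DMSO.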

[11] = APR_HepG2_MitoMembPot_72hr: Apredica 72-hour HepG2 Assay for Mitochondrial Membrane Potential (AID 2282917); conditions: imaging, actives raise or lower the signal
Method in brief: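 HepG2 cells dosed 72 hr with compound at 0.39–200 uM in duplicate, 0.5% v/v DMSO final. Mitochondria stained with 250 nM MitoTracker Red CMXRos for 30 min before formaldehyde fixation, imaged by high-content fluorescence; bidirectional fit versus DMSO.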

[12] = APR_HepG2_MitoticArrest_72hr: Apredica 72-hour HepG2 Assay for Mitotic Arrest (AID 2282918); conditions: high-content imaging, actives raise or lower the signal
Method in brief: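 Mitotic arrest in HepG2 is scored from phospho-histone H3 staining after 72 hr dosing across 0.39–200 uM, with DMSO at 0.5% v/v. Nuclei are identified by Hoechst 33342 and fluorescence intensity is quantified per cell.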

[13] = APR_HepG2_MicrotubuleCSK_72hr: Apredica 72-hour HepG2 Assay for Microtubule CSK Stabilty (AID 2282919); conditions: HepG2 microtubule cytoskeleton, high-content imaging, actives raise or lower the signal
Method in brief: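 HepG2 cells were exposed 72 hr to compound at 0.39–200 uM in duplicate (0.5% DMSO final), then fixed and permeabilized. Alpha-tubulin immunofluorescence was imaged by high-content microscopy, with bidirectional fitting against DMSO and taxol as positive control.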

[14] = APR_HepG2_P-H2AX_24hr: Apredica 24-hour HepG2 Assay for H2AX Phosphorylation (AID 2282920); conditions: high-content imaging, actives raise or lower the signal
Method in brief: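 Signal comes from a FITC-labeled secondary detecting phospho-histone H2A.x in fixed HepG2 cells, quantified by automated imaging at 20x. Dosing ran 24 hr across 0.39–200 uM with 0.5% v/v DMSO.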

[15] = APR_HepG2_StressKinase_72hr: Apredica 72-hour HepG2 Assay for Stress Kinase (AID 2282921); conditions: HepG2 stress kinase (phospho-c-Jun) imaging, actives raise or lower the signal
Method in brief: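 HepG2 cells treated 72 hr with 0.39–200 uM compound, 0.5% v/v DMSO, duplicate wells. After formaldehyde fixation and Triton permeabilization, stained with anti-phospho-c-Jun (1:500) and Cy3 secondary, imaged at 20x. Fitted in both directions against DMSO.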

[16] = APR_HepG2_StressKinase_24hr: Apredica 24-hour HepG2 Assay for Stress Kinase (AID 2282922); conditions: HepG2 stress kinase (phospho-c-Jun) imaging, actives raise or lower the signal
Method in brief: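 HepG2 cells exposed 24 h to 0.39–200 uM compound in duplicate (0.5% v/v DMSO final). Cells fixed in 3.7% formaldehyde, permeabilized and immunostained for phospho-c-Jun; read by high-content fluorescence imaging, fitted bidirectionally against DMSO.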

[17] = APR_HepG2_MitoMass_72hr: Apredica 72-hour HepG2 Assay for Mitochondrial Mass (AID 2282924); conditions: high-content imaging, actives raise or lower the signal;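 note: MitoTracker Red CMXRos stain intensity per cell imaged as mitochondrial mass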
Method in brief: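 HepG2 cells dosed 72 hr at 0.39–200 uM (0.5% DMSO), in duplicate. MitoTracker Red CMXRos 250 nM loaded 30 min before formaldehyde fixation; high-content fluorescence imaging, bidirectional fit versus DMSO.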

[18] = APR_HepG2_StressKinase_1hr: Apredica 1-hour HepG2 Assay for Stress Kinase (AID 2282906); conditions: HepG2 stress kinase (phospho-c-Jun) imaging, actives raise or lower the signal
Method in brief: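 HepG2 cells dosed 0.39-200 uM (0.5% DMSO) for 1 h, then formaldehyde-fixed. Stress kinase read by phospho-c-Jun immunofluorescence using high-content imaging; bidirectional fit vs DMSO.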

[19] = APR_HepG2_p53Act_72hr: Apredica 72-hour HepG2 Assay for p53 Activation (AID 2282923); conditions: high-content imaging, actives raise or lower the signal;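 note: average cellular p53 protein immunofluorescence intensity in HepG2 cells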
Method in brief: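 HepG2 cells exposed 72 h to 0.39–200 uM in 0.5% DMSO, duplicates. Fixed, permeabilized cells immunostained for p53 (Cy5) with Hoechst; imaged at 20x, fluorescence analyzed bidirectionally against DMSO.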

[20] = APR_HepG2_p53Act_24hr: Apredica 24-hour HepG2 Assay for p53 Activation (AID 2282913); conditions: high-content imaging, actives raise or lower the signal;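 note: p53 protein immunofluorescence averaged per cell in HepG2 with Hoechst nuclei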
Method in brief: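 Automated fluorescence imaging quantifies p53 immunostaining in HepG2 cells after a 24 hr exposure (0.39–200 uM, duplicate, 0.5% DMSO). Nuclei are located by Hoechst 33342 staining.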

Measured: AC50

O=[N+]([O-])/N=C1\NCCN1Cc1ccc(Cl)nc1
inactive: [1] | [2] | [3] | [4] | [5] | [6] | [7] | [8] | [9] | [10] | [11] | [12] | [13] | [14] | [15] | [16] | [17]

COP(=O)(OC)OC=C(Cl)Cl
active: [1] 99.1 µM | [3] 58.9 µM | [9] 78 µM | [14] 76.2 µM
inactive: [2] | [4] | [5] | [6] | [7] | [8] | [10] | [11] | [12] | [13] | [15] | [16] | [17]

CCC(C)Nc1c([N+](=O)[O-])cc(C(C)(C)C)cc1[N+](=O)[O-] (stereo not given)
active: [1] 89 µM | [3] 45.8 µM | [4] 27.4 µM | [6] 100 µM | [8] 83.7 µM | [9] 64.9 µM | [13] 57.8 µM
inactive: [2] | [5] | [7] | [10] | [12] | [14] | [15] | [16] | [17]

CNC(=O)Oc1ccccc1OC(C)C
inactive: [1] | [18] | [2] | [3] | [4] | [6] | [7] | [8] | [9] | [10] | [12] | [13] | [14] | [15] | [16] | [19] | [17]

O=C1c2ccccc2C(=O)N1SC(Cl)(Cl)Cl
active: [9] 30.8 µM
inactive: [1] | [18] | [2] | [3] | [4] | [6] | [7] | [8] | [10] | [12] | [13] | [14] | [15] | [16] | [19] | [17]

COP(=S)(OC)Oc1ccc([N+](=O)[O-])cc1
inactive: [1] | [18] | [2] | [3] | [4] | [6] | [7] | [8] | [9] | [10] | [11] | [12] | [13] | [14] | [15] | [16] | [19] | [17]

CC[C@H](C)[C@H]1O[C@]2(C=C[C@@H]1C)C[C@@H]1C[C@@H](C/C=C(\C)[C@@H](O[C@H]3C[C@H](OC)[C@@H](O[C@H]4C[C@H](OC)[C@@H](O)[C@H](C)O4)[C@H](C)O3)[C@@H](C)/C=C/C=C3\CO[C@@H]4[C@H](O)C(C)=C[C@@H](C(=O)O1)[C@]34O)O2 (tested in a mixture with another compound)
active: [1] 12.7 µM | [18] 22.3 µM | [3] 12.2 µM | [4] 120 µM | [7] 114 µM | [8] 21.6 µM
inactive: [2] | [6] | [20] | [9] | [10] | [12] | [13] | [14] | [15] | [16] | [19] | [17]
